Laboratory results published in PubChem BioAssay AID1626 (SRMLSC, 2009).
The campaign covered roughly 220,000 compounds. About 2,000 (0.91%) were called active. About 2% were inconclusive and are not listed. Not all results are given here. Results with a measured potency or affinity are listed apart. Unmarked numbers belong to inactive results. Cut-off read from the data, not from the text of the source: inconclusive = inhibition above about 80% without an active follow-up result; inactive = below that; test concentration not stated here.

Test: M. tuberculosis H37Rv growth inhibitors, H37Rv strain (AID 1626);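 note: bacteria incubated seven days before Alamar blue readout; 0% = bacteria only wells and 100% = bacteria with antibiotic wells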
Details: hits give high values, concentration not given here

Point of comparison: `COC(=O)C1(C(F)(F)F)N=C2Sc3ccccc3N2C(N2CCOCC2)=N1` (configuration not stated), inhibition -2.56%. Against it:
- Cc1sc2nc(CN3CCOCC3)nc(Cl)c2c1C — higher, 1.93%
- Cc1sc2nc(CN3CCOCC3)nc(N3CCOCC3)c2c1C — lower, -5.18%
- COc1ccc(CCNC(=O)COc2ccc(-c3ccc(C#N)cc3)cc2)cc1 — lower, -19.4%
- N#Cc1ccc(-c2ccc(OCC(=O)NCCc3ccccc3)cc2)cc1 — higher, 7.81%
- CN(C)c1ccc(NC(=O)N2CCOCC2)cc1 — lower, -3.81%
- N#Cc1c(NC(=O)CN2C(=O)c3ccccc3C2=O)oc(-c2ccccc2)c1-c1ccccc1 — lower, -4.11%
- Cc1[nH]c2ccccc2c1C(=O)C(=O)NCC1CCCO1 (configuration not stated) — higher, 7.05%
- Brc1ccc(-c2csc(-c3ccncc3)n2)cc1 — higher, 40.3%
- Cc1ccc(-c2csc(-c3ccncc3)n2)cc1 — lower, -6.57%
- Brc1ccc(-c2csc(Nc3nc(-c4ccc(Br)cc4)cs3)n2)cc1 — higher, 7.47%
- CCCOc1ccc(-c2nc(-c3ccc(N)cc3)cs2)cc1 — higher, 1.99%
- Cc1nc(N2CCN(c3ccccc3)CC2)[nH]c(=O)c1CCC(C)C — higher, 6.58%
- Nc1nc(SCC(=O)N2CCCc3ccccc32)n(-c2ccccc2)n1 — higher, -0.56%
- CCC1S/C(=N\S(=O)(=O)c2cccs2)N(C2CCCCC2)C1=O (configuration not stated) — lower, -5.04%
- CC1(C)Cc2c(sc(NC(=O)Cc3ccccc3)c2C#N)CO1 — higher, -0.57%
- O=C(NC1CCCCC1)N(Cc1nc2ccccc2c(=O)[nH]1)C1CCCCC1 — higher, 12.6%
- Cc1cccc(Oc2nc(CN3CCOCC3)nc3sc4c(c23)CCCC4)c1 — higher, 14%
- Cc1ccc(Oc2nc(CN3CCOCC3)nc3sc4c(c23)CCC(C)C4)cc1C (configuration not stated) — higher, 40.8%
- O=C(Nc1ccc2c3c(cccc13)CC2)c1cccc([N+](=O)[O-])c1 — higher, 2.05%
- CCC(CC)NC(=O)/C=C/c1ccccc1Cl — lower, -14.3%
- COC(=O)[C@H](CC(C)C)NC(=O)NCc1ccc(Cl)cc1 — higher, -2%
- CC(Cc1ccccc1)NC(=O)/C=C/c1ccc(Cl)cc1 (configuration not stated) — higher, -0.45%
- O=C(/C=C/c1ccccc1Cl)NCc1ccccc1 — higher, -0.07%
- CCOC(=O)Nc1ccc2c(c1)nc(CN1CCOCC1)n2C — lower, -2.73%
- Cc1ccc2nc(N(CCCN(C)C)C(=O)c3ccc(S(=O)(=O)N(C)C)cc3)sc2c1 — lower, -7.66%
- CN(C)CCCN(C(=O)c1ccc2c(c1)CCCC2)c1nc2ccc(F)cc2s1 — higher, 62.6%
